# Inconclusive results are not listed. A number with no mark means an inactive call. Activity calls are given as the source filed them. The call rests on the fitted dose curve; in most records, active means well fitted cell-killing curve with a large enough effect; inconclusive means small, poorly fitted or top-dose-only effect; inactive means flat fitted curve, though single readings scatter.
# Test: Cell Viability - LYMP2-002 (AID 977);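 further: plate controls were DMSO only for no effect and 92 µM tetraoctylammonium bromide for full effect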
# Conditions: LYMP2-002 lymphoblastoid cell viability, qHTS; series mostly up to 92.2 µM; activity change, negative = cytotoxic: at the top concentration
# Method in brief: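 Luminescent ATP readout (CellTiter-Glo, 30 min room temperature) after 24 h compound exposure at 37 C of a human lymphoblastoid line, 2500 cells/well. AC50 values derived by standard Hill fitting of qHTS concentration-response data.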
SMILES,"activity change, negative = cytotoxic [%]",Potency
Brc1ccccc1,4.5,
CCOP(=S)(OCC)SCSC(C)(C)C,-10.9,
C=C(C)C#N,-23.3,
CCSC(=O)Cl,-2.46,
Cc1cccc([N+](=O)[O-])c1,-12,
Nc1c(Cl)c(Cl)nc(C(=O)O)c1Cl,-0.41,
CC(C)(C)OOC(C)(C)C,13.8,
C=C(C)C(=O)OCC1CO1 (centres undefined),5.33,
Cc1ccc([N+](=O)[O-])cc1C,2.82,
O=[N+]([O-])c1ccc(Cl)c(Cl)c1,-7.28,
C=CC(=C)C,0.599,
Cc1ccc2ccccc2c1,7.93,
Nc1ccccc1Cl,13.7,
Clc1ccc2ccccc2c1,-6.33,
[O-][Br+2]([O-])O,,inactive
Clc1nc(Cl)nc(Nc2ccccc2Cl)n1,6.29,
OCC1CO1 (centres undefined),-7.51,
C=CCOC(=O)c1ccccc1N,-3.18,
C=CC(N)=O,,inactive
CC(C)(c1ccccc1)c1ccc(O)cc1,-5.59,

SMILES,"activity change, negative = cytotoxic [%]",Potency
CCN(CC)c1ccccc1,13.8,
S=C=Nc1cccc2ccccc12,14.2,
N#CCCCl,,inactive
O=NN(CCO)CCO,-3.25,
Cc1ccccc1N,,inactive
C=CCOC(C)=O,-4.86,
CCCC(=O)Cl,-2.04,
NC(=S)Nc1ccccc1,,inactive
O=C(Cl)/C=C/C(=O)Cl,3.74,
C=C(Cl)Cl,3.44,
ClCBr,-13.4,
COc1ccc(C=O)cc1OC,16.7,
C=CC(=O)OCC,-7.4,
c1nc[nH]n1,-5.17,
c1ccc2c(c1)CCCC2,4.47,
CCCSC(=O)Cl,-12.5,
Clc1cccc(C(Cl)(Cl)Cl)n1,-7.65,
O=NN(c1ccccc1)c1ccccc1,2.19,
C1CCC2CCCCC2C1 (centres undefined),5.35,
CC(O)CCl (centres undefined),7.41,

# Test: Cell Viability - LYMP2-006 (AID 978); further: on the % scale 0 is the no-effect control and ±100 the full control effect; nearly all actives have a fitted effect of over 60% in size
# Conditions: LYMP2-006 lymphoblastoid cell viability, qHTS; series mostly up to 92.2 µM; activity change, negative = cytotoxicity: at the top concentration
# Method in brief: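 Cells are seeded at 2500 per well and rested 5 hr at 37 C. Compounds are added across a concentration series for 24 hr at 37 C, after which ATP is quantified by luciferase luminescence.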
SMILES,"activity change, negative = cytotoxicity [%]",Potency
Brc1ccccc1,-19.1,
CCOP(=S)(OCC)SCSC(C)(C)C,-1.12,
C=C(C)C#N,-7.82,
CCSC(=O)Cl,-0.715,
Cc1cccc([N+](=O)[O-])c1,13.9,
Nc1c(Cl)c(Cl)nc(C(=O)O)c1Cl,-2.09,
CC(C)(C)OOC(C)(C)C,2.06,
C=C(C)C(=O)OCC1CO1 (centres undefined),-21.4,
Cc1ccc([N+](=O)[O-])cc1C,5.14,
O=[N+]([O-])c1ccc(Cl)c(Cl)c1,-7.43,
C=CC(=C)C,-1.82,
Cc1ccc2ccccc2c1,-13.7,
Nc1ccccc1Cl,-2.8,
Clc1ccc2ccccc2c1,2.28,
[O-][Br+2]([O-])O,,inactive
Clc1nc(Cl)nc(Nc2ccccc2Cl)n1,-11.6,
OCC1CO1 (centres undefined),6.47,
C=CCOC(=O)c1ccccc1N,1.02,
C=CC(N)=O,,inactive
CC(C)(c1ccccc1)c1ccc(O)cc1,-2.97,

SMILES,"activity change, negative = cytotoxicity [%]",Potency
CCN(CC)c1ccccc1,-2.9,
S=C=Nc1cccc2ccccc12,-8.77,
N#CCCCl,,inactive
O=NN(CCO)CCO,-6.57,
Cc1ccccc1N,,inactive
C=CCOC(C)=O,-4.6,
CCCC(=O)Cl,-6.14,
NC(=S)Nc1ccccc1,,inactive
O=C(Cl)/C=C/C(=O)Cl,2.44,
C=C(Cl)Cl,0.154,
ClCBr,2.63,
COc1ccc(C=O)cc1OC,-18.8,
C=CC(=O)OCC,-0.559,
c1nc[nH]n1,-2.37,
c1ccc2c(c1)CCCC2,-7.69,
CCCSC(=O)Cl,-7.2,
Clc1cccc(C(Cl)(Cl)Cl)n1,-10.5,
O=NN(c1ccccc1)c1ccccc1,-2.67,
C1CCC2CCCCC2C1 (centres undefined),-7.55,
CC(O)CCl (centres undefined),-5.7,

# Test: Cell Viability - LYMP2-007 (AID 979);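 further: cells exposed to compound for 24 h before reading; 0% = DMSO only and the negative end = 92 µM tetraoctylammonium bromide; nearly all actives have a fitted effect of over 60% in size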
# Conditions: LYMP2-007 lymphoblastoid cell viability; series mostly up to 92.2 µM; activity change, negative = cytotoxicity: at the top concentration
# Method in brief: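 Human lymphoblastoid cells (2500/well) were plated in complete medium, incubated 5 hr at 37 C, then exposed to compounds for 24 hr at 37 C. Intracellular ATP was read by CellTiter-Glo luminescence after 30 min at room temperature; AC50 from Hill fits.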
SMILES,"activity change, negative = cytotoxicity [%]",Potency
Brc1ccccc1,-12.5,
CCOP(=S)(OCC)SCSC(C)(C)C,-6.52,
C=C(C)C#N,-7.46,
CCSC(=O)Cl,-7.36,
Cc1cccc([N+](=O)[O-])c1,-6.07,
Nc1c(Cl)c(Cl)nc(C(=O)O)c1Cl,-10.8,
CC(C)(C)OOC(C)(C)C,3.82,
C=C(C)C(=O)OCC1CO1 (centres undefined),0.998,
Cc1ccc([N+](=O)[O-])cc1C,0.601,
O=[N+]([O-])c1ccc(Cl)c(Cl)c1,-4.6,
C=CC(=C)C,-2.44,
Cc1ccc2ccccc2c1,-10.4,
Nc1ccccc1Cl,-1.91,
Clc1ccc2ccccc2c1,-0.172,
[O-][Br+2]([O-])O,,inactive
Clc1nc(Cl)nc(Nc2ccccc2Cl)n1,-2.35,
OCC1CO1 (centres undefined),0.329,
C=CCOC(=O)c1ccccc1N,-16.2,
C=CC(N)=O,,inactive
CC(C)(c1ccccc1)c1ccc(O)cc1,-9.62,

SMILES,"activity change, negative = cytotoxicity [%]",Potency
CCN(CC)c1ccccc1,2.56,
S=C=Nc1cccc2ccccc12,-15.3,
N#CCCCl,,inactive
O=NN(CCO)CCO,-7.81,
Cc1ccccc1N,,inactive
C=CCOC(C)=O,-6.22,
CCCC(=O)Cl,-0.501,
NC(=S)Nc1ccccc1,,inactive
O=C(Cl)/C=C/C(=O)Cl,0.0336,
C=C(Cl)Cl,-4.56,
COc1ccc(C=O)cc1OC,-3.62,
C=CC(=O)OCC,-1.58,
c1nc[nH]n1,2.15,
c1ccc2c(c1)CCCC2,-1.07,
CCCSC(=O)Cl,-8.54,
Clc1cccc(C(Cl)(Cl)Cl)n1,-0.391,
O=NN(c1ccccc1)c1ccccc1,5.2,
C1CCC2CCCCC2C1 (centres undefined),-11.6,
CC(O)CCl (centres undefined),1.58,

# — PubChem BioAssay (NCATS)
